A number with no mark means an inactive call. Active and inactive are the calls of the source. The rule behind the calls is not given here.

Usually inhibition stands for how much of the control response was suppressed.

This experiment deals with 80kDa SH. In words: serine hydrolase inhibition in mouse brain membranes, late-stage follow-up, selectivity assay for DAGLb inhibitor project, biochemical, gel-based competitive ABPP, fluorescence, set 2 (AID 602323). To be noted: mouse brain membrane, at 1 µM, hits give high values.
Consider `Cc1ccccc1-c1ccc(-c2cn(C(=O)N3CCCCC3Cc3ccccc3)nn2)cc1` (centres undefined), for which the inhibition is 0%.

Take `O=C(N1CCCCC1Cc1ccccc1)n1cc(-c2ccc(Br)cc2)nn1` (centres undefined): the inhibition is 50% (active).

Take `O=C(N(CCc1ccccc1)Cc1ccco1)n1cc(-c2ccc(OC(F)(F)F)cc2)nn1`: the inhibition is 80% (active).

On to `O=C(N1CCCCC1Cc1ccccc1)n1cc(-c2ccc(-c3ccccc3C(F)(F)F)cc2)nn1` (centres undefined), for which the inhibition is 0%.

As for `O=C(c1ccc(-c2ccc(-c3cn(C(=O)N4CCCCC4Cc4ccccc4)nn3)cc2)cc1)N1CCCCC1` (centres undefined), the inhibition is 40%.

On to `O=C(N1CCCCC1Cc1ccccc1)n1cc(-c2ccc(-c3ccccc3OC(F)(F)F)cc2)nn1` (centres undefined), for which the inhibition was 10%.

With `O=C(N1CCCCC1Cc1ccccc1)n1cc(-c2ccc(-c3ccoc3)cc2)nn1` (centres undefined), the inhibition was 20%.

For the compound `COc1ccccc1-c1ccc(-c2cn(C(=O)N3CCCCC3Cc3ccccc3)nn2)cc1` (centres undefined), the inhibition is 0%.

Consider `O=C(N1CCCCC1Cc1ccccc1)n1cc(-c2ccc(-c3cccc(C(F)(F)F)c3)cc2)nn1` (centres undefined), for which the inhibition is 0%.

As for `O=C(N1CCCCC1Cc1ccccc1)n1cc(-c2ccc(-c3ccccc3Cl)cc2)nn1` (centres undefined), the inhibition is 0%.

With `O=C(N1CCCCC1Cc1ccccc1)n1cc(-c2ccccc2-c2ccccc2)nn1` (centres undefined), the inhibition is 80% (active).

Turning to `O=C(N1CCCCC1Cc1ccccc1)n1cc(-c2ccc(-c3ccc(OC(F)(F)F)cc3)cc2)nn1` (centres undefined), the inhibition is 0%.

Regarding `O=C(N1CCCCC1Cc1ccccc1)n1ncc(-c2ccc(OC(F)(F)F)cc2)n1` (centres undefined), the inhibition was 50% (active).

For `O=C(N1CCCCC1Cc1ccccc1)n1cc(-c2ccc(-c3ccc(C(F)(F)F)cc3)cc2)nn1` (centres undefined), the inhibition is 0%.

Take `O=C(N1CCCCC1Cc1ccccc1)n1ncc(C(O)(c2ccccc2)c2ccccc2)n1` (centres undefined): the inhibition is 20%.

In the case of `O=C(N1CCCCC1Cc1ccccc1)n1cc(-c2cc(F)cc(F)c2)nn1` (centres undefined), the inhibition was 80% (active).

Consider `O=C(N1CCCCC1Cc1ccccc1)n1cc(-c2ccc(OC(F)(F)F)cc2)nn1` (centres undefined), for which the inhibition is 20%.

On to `O=C(N1CCCCC1Cc1ccccc1)n1cc(-c2ccc(-c3ccc4c(c3)OCO4)cc2)nn1` (centres undefined), for which the inhibition is 0%.

In the case of `O=C(N1CCCCC1Cc1ccccc1)n1cc(-c2cccc(-c3ccccc3)c2)nn1` (centres undefined), the inhibition is 0%.

`O=C(c1ccc(-c2cn(C(=O)N3CCCCC3Cc3ccccc3)nn2)cc1)N1CCCCC1` (centres undefined): the inhibition is 20%.

`O=C(N1CCCCC1Cc1ccccc1)n1cc(-c2ccc(-c3cccc(CO)c3)cc2)nn1` (centres undefined): the inhibition was 10%.

For `CC(C)(C)OC(=O)NCCCCCN(CCc1ccccc1)C(=O)n1cc(-c2ccc(OC(F)(F)F)cc2)nn1`, the inhibition is 80% (active).

With `CC(C)CN(CCc1ccccc1)C(=O)n1cc(-c2ccc(OC(F)(F)F)cc2)nn1`, the inhibition was 80% (active).

Take `O=C(N1CCCCC1Cc1ccccc1)n1cc(-c2ccc(-c3ccccc3CO)cc2)nn1` (centres undefined): the inhibition is 5%.

(Values after PubChem BioAssay AID602323 (The Scripps Research Institute Molecular Screening Center, 2012).)
